Data published in ChEMBL document CHEMBL1961873, “Compounds: GSK PKIS; Assays: Nanosyn kinase panel” (2012).

How the values were obtained:
[1] = molecular target: Ribosomal protein S6 kinase alpha-6 (Homo sapiens) (UniProt Q9UK32); conditions: at 1 µM;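 note: each value is a mean inhibition of RSK4 from a GSK PKIS panel screen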
[2] = molecular target: T1, Serine/threonine-protein kinase Sgk1 (Homo sapiens) (UniProt O00141); conditions: at 0.1 µM
T1 sequence (whole entry): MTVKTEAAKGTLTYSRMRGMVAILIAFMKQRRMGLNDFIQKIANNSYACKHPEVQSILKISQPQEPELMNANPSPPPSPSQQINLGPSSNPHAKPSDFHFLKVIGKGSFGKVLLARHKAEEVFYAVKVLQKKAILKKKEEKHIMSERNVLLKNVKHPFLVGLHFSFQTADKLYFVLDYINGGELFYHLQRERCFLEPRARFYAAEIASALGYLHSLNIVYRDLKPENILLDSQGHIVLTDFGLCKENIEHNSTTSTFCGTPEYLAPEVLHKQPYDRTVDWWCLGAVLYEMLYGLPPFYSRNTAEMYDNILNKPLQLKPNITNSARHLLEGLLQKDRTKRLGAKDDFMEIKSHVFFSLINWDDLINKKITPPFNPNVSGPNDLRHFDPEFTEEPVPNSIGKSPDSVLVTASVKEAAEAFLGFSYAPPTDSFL

[3] = molecular target: T1, Serine/threonine-protein kinase Sgk1 (Homo sapiens); conditions: at 1 µM
[4] = molecular target: T2, Serine/threonine-protein kinase Sgk2 (Homo sapiens) (UniProt Q9HBY8); conditions: at 0.1 µM
T2 sequence (whole entry): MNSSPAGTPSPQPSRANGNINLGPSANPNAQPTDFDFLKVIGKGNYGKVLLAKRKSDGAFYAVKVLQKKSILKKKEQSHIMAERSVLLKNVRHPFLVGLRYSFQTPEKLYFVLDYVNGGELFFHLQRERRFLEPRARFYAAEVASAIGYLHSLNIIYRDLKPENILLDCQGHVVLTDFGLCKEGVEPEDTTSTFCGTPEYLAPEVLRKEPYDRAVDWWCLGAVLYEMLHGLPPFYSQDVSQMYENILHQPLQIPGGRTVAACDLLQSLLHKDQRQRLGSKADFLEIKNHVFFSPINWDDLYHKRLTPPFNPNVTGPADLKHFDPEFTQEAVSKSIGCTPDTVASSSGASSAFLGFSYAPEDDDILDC

[5] = molecular target: T2, Serine/threonine-protein kinase Sgk2 (Homo sapiens); conditions: at 1 µM
[6] = molecular target: T3, Serine/threonine-protein kinase Sgk3 (Homo sapiens) (UniProt Q96BR1); conditions: at 0.1 µM
T3 sequence (whole entry): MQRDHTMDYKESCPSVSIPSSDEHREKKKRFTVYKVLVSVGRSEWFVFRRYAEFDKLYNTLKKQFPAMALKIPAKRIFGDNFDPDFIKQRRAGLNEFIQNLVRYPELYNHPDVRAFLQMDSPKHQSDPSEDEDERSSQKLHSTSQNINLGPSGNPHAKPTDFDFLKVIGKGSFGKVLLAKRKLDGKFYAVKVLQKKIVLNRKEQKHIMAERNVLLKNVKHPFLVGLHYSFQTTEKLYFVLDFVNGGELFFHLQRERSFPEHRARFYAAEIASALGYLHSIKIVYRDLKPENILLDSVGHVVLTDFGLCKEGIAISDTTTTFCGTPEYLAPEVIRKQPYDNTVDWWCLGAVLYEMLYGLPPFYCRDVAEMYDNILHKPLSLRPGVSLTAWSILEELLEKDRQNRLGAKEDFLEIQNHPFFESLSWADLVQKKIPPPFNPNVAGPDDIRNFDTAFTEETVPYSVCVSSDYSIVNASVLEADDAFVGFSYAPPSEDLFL

[7] = molecular target: T3, Serine/threonine-protein kinase Sgk3 (Homo sapiens); conditions: at 1 µM
[8] = molecular target: 5'-AMP-activated protein kinase catalytic subunit alpha-1 (Homo sapiens) (UniProt Q13131); conditions: at 0.1 µM
[9] = molecular target: 5'-AMP-activated protein kinase catalytic subunit alpha-1 (Homo sapiens) (UniProt Q13131); conditions: at 1 µM
[10] = molecular target: 5'-AMP-activated protein kinase catalytic subunit alpha-2 (Homo sapiens) (UniProt P54646); conditions: at 0.1 µM
[11] = molecular target: 5'-AMP-activated protein kinase catalytic subunit alpha-2 (Homo sapiens) (UniProt P54646); conditions: at 1 µM
[12] = molecular target: T4, NUAK family SNF1-like kinase 1 (Homo sapiens) (UniProt O60285); conditions: at 0.1 µM
T4 sequence (whole entry): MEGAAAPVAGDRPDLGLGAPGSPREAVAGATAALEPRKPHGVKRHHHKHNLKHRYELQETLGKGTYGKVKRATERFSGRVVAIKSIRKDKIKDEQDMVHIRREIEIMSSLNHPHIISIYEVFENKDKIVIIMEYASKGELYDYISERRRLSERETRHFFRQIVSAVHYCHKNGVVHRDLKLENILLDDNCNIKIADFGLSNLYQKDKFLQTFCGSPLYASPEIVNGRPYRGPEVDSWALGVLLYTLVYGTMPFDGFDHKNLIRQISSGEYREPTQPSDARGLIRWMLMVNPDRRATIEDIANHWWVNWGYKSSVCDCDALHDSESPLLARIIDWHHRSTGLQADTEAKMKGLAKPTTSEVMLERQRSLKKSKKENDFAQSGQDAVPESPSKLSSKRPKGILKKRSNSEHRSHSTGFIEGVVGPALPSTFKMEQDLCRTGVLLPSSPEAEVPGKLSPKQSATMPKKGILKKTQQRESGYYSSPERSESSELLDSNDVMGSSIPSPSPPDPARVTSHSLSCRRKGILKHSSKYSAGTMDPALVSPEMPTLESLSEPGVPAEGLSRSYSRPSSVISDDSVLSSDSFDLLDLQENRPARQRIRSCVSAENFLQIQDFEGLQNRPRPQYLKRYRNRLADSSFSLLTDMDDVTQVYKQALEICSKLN

[13] = molecular target: T4, NUAK family SNF1-like kinase 1 (Homo sapiens); conditions: at 1 µM
[14] = molecular target: T5, Serine/threonine-protein kinase BRSK1 (Homo sapiens) (UniProt Q8TDC3); conditions: at 0.1 µM
T5 sequence (whole entry): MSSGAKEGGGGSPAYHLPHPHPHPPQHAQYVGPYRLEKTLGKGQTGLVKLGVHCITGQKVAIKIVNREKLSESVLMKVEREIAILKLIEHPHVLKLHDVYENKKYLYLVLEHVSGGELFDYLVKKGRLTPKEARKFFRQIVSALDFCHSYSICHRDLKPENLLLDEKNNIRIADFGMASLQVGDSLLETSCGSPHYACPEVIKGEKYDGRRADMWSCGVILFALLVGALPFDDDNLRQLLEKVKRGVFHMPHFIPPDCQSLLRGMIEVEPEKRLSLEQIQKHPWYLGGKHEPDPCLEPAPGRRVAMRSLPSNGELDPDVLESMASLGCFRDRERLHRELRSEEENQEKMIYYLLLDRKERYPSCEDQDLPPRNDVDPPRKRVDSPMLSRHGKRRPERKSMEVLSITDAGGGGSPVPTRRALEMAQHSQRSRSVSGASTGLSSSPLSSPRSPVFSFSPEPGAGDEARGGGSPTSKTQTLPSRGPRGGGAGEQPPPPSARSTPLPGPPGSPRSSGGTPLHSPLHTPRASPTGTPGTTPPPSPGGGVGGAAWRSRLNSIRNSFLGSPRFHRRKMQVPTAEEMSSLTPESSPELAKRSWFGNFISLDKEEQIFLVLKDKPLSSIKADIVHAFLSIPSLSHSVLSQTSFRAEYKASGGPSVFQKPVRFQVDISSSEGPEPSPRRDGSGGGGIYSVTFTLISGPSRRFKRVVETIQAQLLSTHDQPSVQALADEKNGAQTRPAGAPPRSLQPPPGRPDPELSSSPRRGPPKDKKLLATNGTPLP

[15] = molecular target: T5, Serine/threonine-protein kinase BRSK1 (Homo sapiens); conditions: at 1 µM
[16] = molecular target: T6, Serine/threonine-protein kinase BRSK2 (Homo sapiens) (UniProt Q8IWQ3); conditions: at 0.1 µM
T6 sequence (whole entry): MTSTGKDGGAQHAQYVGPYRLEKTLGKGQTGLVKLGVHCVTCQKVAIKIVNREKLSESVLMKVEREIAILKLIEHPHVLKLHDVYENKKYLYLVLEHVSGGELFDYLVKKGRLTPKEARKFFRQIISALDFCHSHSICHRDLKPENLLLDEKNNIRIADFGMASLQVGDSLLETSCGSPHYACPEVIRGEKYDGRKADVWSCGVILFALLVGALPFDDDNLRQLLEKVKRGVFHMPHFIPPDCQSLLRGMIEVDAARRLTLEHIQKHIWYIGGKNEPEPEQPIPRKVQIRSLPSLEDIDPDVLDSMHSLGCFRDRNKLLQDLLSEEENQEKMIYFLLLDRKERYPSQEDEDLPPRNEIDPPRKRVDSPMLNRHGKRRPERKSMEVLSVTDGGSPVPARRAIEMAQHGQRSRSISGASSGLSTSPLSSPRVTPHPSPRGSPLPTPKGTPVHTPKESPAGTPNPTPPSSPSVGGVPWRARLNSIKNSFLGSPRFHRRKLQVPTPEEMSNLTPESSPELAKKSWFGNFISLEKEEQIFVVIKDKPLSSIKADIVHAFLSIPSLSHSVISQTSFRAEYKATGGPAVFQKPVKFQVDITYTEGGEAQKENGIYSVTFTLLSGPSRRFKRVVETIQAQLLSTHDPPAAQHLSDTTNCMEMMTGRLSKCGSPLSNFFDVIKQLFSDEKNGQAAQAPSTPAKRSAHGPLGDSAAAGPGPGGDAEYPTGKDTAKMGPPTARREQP

[17] = molecular target: T6, Serine/threonine-protein kinase BRSK2 (Homo sapiens); conditions: at 1 µM
[18] = molecular target: Calcium/calmodulin-dependent protein kinase type 1D (Homo sapiens) (UniProt Q8IU85); conditions: at 0.1 µM
[19] = molecular target: Calcium/calmodulin-dependent protein kinase type 1D (Homo sapiens) (UniProt Q8IU85); conditions: at 1 µM
[20] = molecular target: Calcium/calmodulin-dependent protein kinase type II subunit alpha (Homo sapiens) (UniProt Q9UQM7); conditions: at 0.1 µM;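 note: reported values are averages (mean inhibition of CAMK2A)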
Sequence of Calcium/calmodulin-dependent protein kinase type II subunit alpha (Homo sapiens) (Q9UQM7 whole entry): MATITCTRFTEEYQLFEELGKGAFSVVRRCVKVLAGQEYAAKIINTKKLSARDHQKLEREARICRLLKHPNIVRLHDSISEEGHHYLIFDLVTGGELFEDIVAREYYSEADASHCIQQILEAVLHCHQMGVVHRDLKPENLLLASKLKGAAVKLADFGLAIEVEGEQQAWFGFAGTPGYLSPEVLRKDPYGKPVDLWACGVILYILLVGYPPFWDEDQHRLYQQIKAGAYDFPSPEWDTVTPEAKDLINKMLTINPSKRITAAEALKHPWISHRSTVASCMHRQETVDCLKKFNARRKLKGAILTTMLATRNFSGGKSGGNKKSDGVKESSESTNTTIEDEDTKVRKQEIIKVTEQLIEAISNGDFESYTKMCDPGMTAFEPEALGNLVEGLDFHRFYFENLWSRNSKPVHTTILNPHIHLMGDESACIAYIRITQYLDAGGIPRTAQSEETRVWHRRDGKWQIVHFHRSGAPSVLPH

Sequence of 5'-AMP-activated protein kinase catalytic subunit alpha-2 (Homo sapiens) (P54646 whole entry, looked up): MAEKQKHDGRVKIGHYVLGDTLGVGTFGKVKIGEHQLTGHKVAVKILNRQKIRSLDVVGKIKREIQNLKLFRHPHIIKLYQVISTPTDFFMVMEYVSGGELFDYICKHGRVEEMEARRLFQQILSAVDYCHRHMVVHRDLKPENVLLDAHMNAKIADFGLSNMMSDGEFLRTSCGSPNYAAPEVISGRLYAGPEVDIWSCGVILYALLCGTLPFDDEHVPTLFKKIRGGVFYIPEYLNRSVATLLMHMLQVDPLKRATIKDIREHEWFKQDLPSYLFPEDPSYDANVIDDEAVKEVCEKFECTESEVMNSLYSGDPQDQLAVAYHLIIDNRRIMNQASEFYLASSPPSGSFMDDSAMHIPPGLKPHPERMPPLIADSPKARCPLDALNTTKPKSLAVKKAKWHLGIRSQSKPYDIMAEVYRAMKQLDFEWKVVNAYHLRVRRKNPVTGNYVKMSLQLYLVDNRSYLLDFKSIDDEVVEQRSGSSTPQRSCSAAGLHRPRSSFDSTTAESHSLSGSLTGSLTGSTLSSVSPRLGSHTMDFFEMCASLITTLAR
Sequence of Calcium/calmodulin-dependent protein kinase type 1D (Homo sapiens) (Q8IU85 whole entry, looked up): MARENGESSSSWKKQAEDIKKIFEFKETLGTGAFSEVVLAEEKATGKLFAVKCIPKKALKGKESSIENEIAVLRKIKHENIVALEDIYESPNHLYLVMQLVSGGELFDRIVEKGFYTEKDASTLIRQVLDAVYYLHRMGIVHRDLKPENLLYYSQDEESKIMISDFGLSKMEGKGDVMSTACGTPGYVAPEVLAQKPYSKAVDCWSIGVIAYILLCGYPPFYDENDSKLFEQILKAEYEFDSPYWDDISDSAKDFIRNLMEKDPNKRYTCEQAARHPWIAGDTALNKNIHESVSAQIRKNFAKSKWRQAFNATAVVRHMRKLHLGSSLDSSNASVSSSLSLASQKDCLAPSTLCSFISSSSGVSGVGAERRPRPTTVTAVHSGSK
Sequence of Ribosomal protein S6 kinase alpha-6 (Homo sapiens) (Q9UK32 whole entry): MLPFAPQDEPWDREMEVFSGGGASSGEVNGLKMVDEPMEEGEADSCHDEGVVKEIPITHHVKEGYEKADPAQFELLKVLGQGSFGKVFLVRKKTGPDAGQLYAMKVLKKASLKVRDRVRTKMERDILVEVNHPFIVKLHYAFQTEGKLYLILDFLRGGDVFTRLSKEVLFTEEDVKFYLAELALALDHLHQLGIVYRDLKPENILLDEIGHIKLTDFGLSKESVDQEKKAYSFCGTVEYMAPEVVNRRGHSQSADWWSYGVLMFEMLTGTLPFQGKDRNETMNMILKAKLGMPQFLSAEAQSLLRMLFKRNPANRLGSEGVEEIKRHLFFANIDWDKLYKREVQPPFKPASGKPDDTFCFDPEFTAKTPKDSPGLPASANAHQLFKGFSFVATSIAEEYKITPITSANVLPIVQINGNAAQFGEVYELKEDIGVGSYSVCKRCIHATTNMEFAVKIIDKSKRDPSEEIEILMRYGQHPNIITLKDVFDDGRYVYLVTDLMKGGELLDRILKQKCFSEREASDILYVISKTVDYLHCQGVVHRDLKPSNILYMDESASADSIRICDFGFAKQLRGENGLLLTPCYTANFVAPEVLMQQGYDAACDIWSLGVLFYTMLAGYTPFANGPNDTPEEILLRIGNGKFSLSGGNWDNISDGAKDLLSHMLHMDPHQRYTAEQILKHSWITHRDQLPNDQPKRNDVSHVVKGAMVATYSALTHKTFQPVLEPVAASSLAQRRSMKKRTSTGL
Sequence of 5'-AMP-activated protein kinase catalytic subunit alpha-1 (Homo sapiens) (Q13131 whole entry, looked up): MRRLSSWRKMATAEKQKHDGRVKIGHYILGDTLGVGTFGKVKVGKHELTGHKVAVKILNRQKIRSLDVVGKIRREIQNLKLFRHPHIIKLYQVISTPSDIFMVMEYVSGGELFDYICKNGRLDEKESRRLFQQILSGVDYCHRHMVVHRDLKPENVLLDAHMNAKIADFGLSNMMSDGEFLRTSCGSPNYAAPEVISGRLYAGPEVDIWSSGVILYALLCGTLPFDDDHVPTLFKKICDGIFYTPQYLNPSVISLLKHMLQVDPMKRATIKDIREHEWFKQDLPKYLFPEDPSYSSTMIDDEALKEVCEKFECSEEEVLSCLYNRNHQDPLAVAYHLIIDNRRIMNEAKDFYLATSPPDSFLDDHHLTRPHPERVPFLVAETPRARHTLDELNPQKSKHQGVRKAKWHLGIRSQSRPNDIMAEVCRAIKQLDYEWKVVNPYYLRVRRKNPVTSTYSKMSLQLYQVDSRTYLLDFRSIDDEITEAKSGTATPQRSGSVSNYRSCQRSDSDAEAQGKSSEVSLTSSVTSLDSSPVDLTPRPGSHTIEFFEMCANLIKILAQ

Row | SMILES | inhibition [1] | inhibition [2] | inhibition [3] | inhibition [4] | inhibition [5] | inhibition [6] | inhibition [7] | inhibition [8] | inhibition [9] | inhibition [10] | inhibition [11] | inhibition [12] | inhibition [13] | inhibition [14] | inhibition [15] | inhibition [16] | inhibition [17] | inhibition [18] | inhibition [19] | inhibition [20]
1 | COc1cc(C)c(N(C)C(=O)CN(C)C)cc1Nc1nc(Nc2cccc(F)c2C(N)=O)c2cc[nH]c2n1 | 4.74% | 1.3% | 0.1% | -3% | 3.7% | 0.02% | 0.78% | 1.44% | 0.94% | -0.28% | 3.07% | 0.7% | 4.1% | 0.88% | -0.02% | 0.05% | 0.83% | 1.27% | 2.67% | 3.48%
2 | CN(C)c1ccc2c(c1)/C(=C/Nc1ccc(S(N)(=O)=O)cc1)C(=O)N2 | 20.9% | 2.27% | 5.38% | 0.91% | -1.11% | 1.07% | -1.85% | 10.2% | 44.5% | 7.02% | 26.8% | 39.5% | 55.6% | 11.3% | 42.7% | 18.5% | 54.2% | 0.43% | 4.29% | 3.79%
3 | CS(=O)(=O)CCNCc1cc(-c2cc3c(Nc4ccc(OCc5cccc(F)c5)c(Cl)c4)ncnc3s2)cs1 | 2.5% | 2.39% | 1.38% | 5.74% | 2.6% | 3.92% | 6.65% | 2.39% | 3.88% | 5.96% | 3.11% | -0.49% | 3.79% | 1.37% | -0.77% | 0.67% | 4.02% | 0.48% | 2.27% | 3.07%
